Records with an inconclusive call do not appear. Entries that show only a call come without a potency. A number with no mark means an inactive call. Active and inactive are the calls of the source. Calls follow the shape of the dose curve; as a rule, active = well fitted curve in the direction sought with a large enough effect; inconclusive = small, poorly fitted or top-dose-only effect, or another doubt; inactive = no such curve, though single readings can be large; an effect the other way counts as inactive or inconclusive.
Assays:
[1] = target: Calcium and integrin-binding protein 1 (Homo sapiens) (UniProt Q99828); assay: Primary qHTS for Identification of Calcium Integrin Binding Protein 1 (CIB1) Competitor (AID 1508620);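 also: GST tagged CIB1 binding a fluorescein labelled alphaIIb integrin peptide tracer; top concentration of the series differs between compounds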
How it was run: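 Fluorescence polarization competition: CIB1-GST (1 uM final) preincubated with compound 15 min at room temperature, then FITC-labeled alphaIIb peptide (100 nM final) added for another 15 min. Polarization read at Ex 480/Em 540.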

[2] = Counterscreen qHTS for small molecule stabilizers of the endoplasmic reticulum resident proteome: GLuc-NoTag assay (AID 1508627); also: potency is read from the fitted curve at half-maximal effect
How it was run: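 Secreted GLuc lacking the SERCaMP modification is measured in SH-SY5Y cells exposed to compound for 19 h and then to thapsigargin (100 nM, 4 h) to deplete ER calcium; hits retested at 11 concentrations, up to 76.6 uM.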

[3] = Primary qHTS for small molecule stabilizers of the endoplasmic reticulum resident proteome: Secreted ER Calcium Modulated Protein (SERCaMP) assay (AID 1508630); also: potency is read from the fitted curve at half-maximal effect
How it was run: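 The SH-SY5Y reporter protocol was run at 3 concentrations up to 38.3 uM (primary) or 11 concentrations (follow-up): 16 h compound, 100 nM thapsigargin for 4 h, then extracellular luciferase luminescence.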

[4] = Cell Viability qHTS for small molecule stabilizers of the endoplasmic reticulum resident proteome (AID 1508629); settings: cell viability counter-screen, 100 nM thapsigargin for final 4 h;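 also: compound exposure about 46 h in total before the viability read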; also: potency is read from the fitted curve at half-maximal effect;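 as to max response: human SH-SY5Y neuroblastoma cells carrying the GLuc-SERCaMP reporter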
[5] = Confirmatory qHTS for small molecule stabilizers of the endoplasmic reticulum resident proteome: Secreted ER Calcium Modulated Protein (SERCaMP) assay (AID 1508628); also: nearly all actives have a fitted effect of over 40% in size; also: potency is read from the fitted curve at half-maximal effect
How it was run: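 GLuc-SERCaMP-expressing SH-SY5Y cells, pretreated 16 h with compound, are challenged with thapsigargin to empty ER calcium stores; after 4 h, coelenterazine is added directly to the medium and luminescence is imaged.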

Sequence of Calcium and integrin-binding protein 1 (Homo sapiens) (Q99828 whole entry, looked up): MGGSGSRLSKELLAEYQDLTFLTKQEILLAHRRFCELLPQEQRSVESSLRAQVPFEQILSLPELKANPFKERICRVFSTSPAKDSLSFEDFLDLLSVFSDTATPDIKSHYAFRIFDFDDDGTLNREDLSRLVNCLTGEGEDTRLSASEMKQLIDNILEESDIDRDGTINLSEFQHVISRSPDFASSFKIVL

With `CC[C@H]1OC(=O)[C@H](C)[C@@H](O[C@H]2C[C@@](C)(OC)[C@@H](O)[C@H](C)O2)[C@H](C)[C@@H](O[C@@H]2O[C@H](C)C[C@H](N(C)C)[C@@H]2O)[C@](C)(O)C[C@@H](C)CN(C)[C@H](C)[C@@H](O)[C@]1(C)O` the Potency [1] was “inactive”, the Potency [2] was “inactive” and the Potency [3] was “inactive”.
For `COc1ccc(C2CC(c3ccccc3)=NN2c2ccc(S(N)(=O)=O)cc2)cc1` (centres undefined), the Potency [1] was “inactive”.
With `NC[C@@H]1O[C@@H](O[C@H]2[C@@H](O)[C@H](O[C@@H]3[C@@H](O)[C@@H](N)C[C@H](N)[C@H]3O[C@H]3O[C@H](CN)[C@@H](O)[C@@H](O)[C@H]3N)O[C@H]2CO)[C@H](N)[C@@H](O)[C@@H]1O` the Potency [1] was “inactive” and the Potency [3] was “inactive”.
For `CO[C@H]1C[C@@H]2CC[C@@H](C)[C@@](O)(O2)C(=O)C(=O)N2CCCC[C@@H]2C(=O)O[C@H]([C@H](C)C[C@@H]2CC[C@H](OC(=O)C(C)(CO)CO)[C@H](OC)C2)CC(=O)[C@H](C)C=C(C)[C@@H](O)[C@@H](OC)C(=O)[C@H](C)C[C@H](C)C=CC=CC=C1C`, the Potency [1] was “inactive”.
With `Cn1cc(C=C2C(=O)Nc3cccnc32)c2ccccc21` the Potency [1] was “inactive” and the max response [4] was 16.6%.
With `Cc1[nH]c(C=C2C(=O)Nc3ccc(S(=O)(=O)Cc4c(Cl)cccc4Cl)cc32)c(C)c1C(=O)N1CCC[C@H]1CN1CCCC1` the Potency [1] was “inactive” and the Potency [3] was “inactive”.
In the case of `O=C1c2ccccc2-[n+]2ccc3c([nH]c4ccccc43)c21`, the Potency [1] is reported as “inactive”, the Potency [2] is reported as 2000 nM (active) and the Potency [5] is reported as 20000 nM (active). For the same molecule, the Potency [4] was 1000 nM (active) and the Potency [3] was 10600 nM (active).
For `O=C(O)[C@H]1O[C@H](Oc2cc3oc(-c4ccccc4)cc(=O)c3c(O)c2O)[C@H](O)[C@@H](O)[C@H]1O`, the Potency [1] was “inactive”.
For `O=C(O)c1ccc(-c2c[nH]c3ncc(-c4ccccc4)cc23)cc1C1CCCC1`, the Potency [1] was “inactive”.
In the case of `O=c1ccn([C@@H]2O[C@H](CO)[C@H](O)[C@H]2O)c(=O)[nH]1`, the Potency [1] is reported as “inactive”, the Potency [2] is reported as “inactive” and the Potency [5] is reported as “inactive”. For the same molecule, the Potency [3] was 1680 nM (active).
For `Nc1ncnc2c1ncn2[C@@H]1O[C@H](CO)C[C@@H]1O`, the Potency [1] was “inactive”, the max response [4] was 15.2% and the Potency [3] was “inactive”.
In the case of `COc1ccc(C2Sc3ccccc3N(CCN(C)C)C(=O)C2OC(C)=O)cc1` (centres undefined), the Potency [1] is reported as “inactive”.
For `COC(=O)C1=CO[C@@H](O)[C@@H]2C(CO)=CC[C@@H]12`, the Potency [1] was “inactive”.
With `CC[C@H]1OC(=O)[C@H](C)C(=O)[C@H](C)[C@@H](O[C@H]2O[C@H](C)C[C@H](N(C)C)[C@@H]2O)[C@](C)(OC)C[C@@H](C)C(=O)[C@H](C)[C@H]2N(CCCCn3cnc(-c4cccnc4)c3)C(=O)O[C@]12C` the Potency [1] was “inactive”.
For `O=C(CCN1CCN(C(=O)OCc2cc(Cl)cc(Cl)c2)CC1)c1ccc2[nH]c(=O)oc2c1`, the Potency [1] was “inactive” and the Potency [3] was “inactive”.
For `C=CCc1ccc(O)c(-c2ccc(O)c(CC=C)c2)c1`, the Potency [1] was “inactive”.
For `C=C1C(=O)OC2C=C(C)CCC=C(C)CCC12` (centres undefined), the Potency [1] was “inactive” and the Potency [2] was “inactive”.
For `O=c1cc(-c2ccccc2)oc2cc(O)cc(O)c12`, the Potency [1] was “inactive”.
In the case of `Cc1c(O)cccc1C(=O)N[C@@H](CSc1ccccc1)[C@H](O)CN1C[C@H]2CCCC[C@@H]2C[C@@H]1C(=O)NC(C)(C)C`, the Potency [1] is reported as “inactive”.
In the case of `O=C1C(Cl)=C(NCCN2CCOCC2)C(=O)c2ncccc21`, the Potency [1] is reported as “inactive” and the Potency [3] is reported as “inactive”.
With `COc1cc(Nc2ncc(F)c(Nc3ccc4c(n3)NC(=O)C(C)(C)O4)n2)cc(OC)c1OC` the Potency [1] was “inactive” and the Potency [3] was “inactive”.
With `NC(=O)[C@@H](CCC(F)(F)F)N(Cc1ccc(-c2ncon2)cc1F)S(=O)(=O)c1ccc(Cl)cc1` the Potency [1] was “inactive” and the Potency [3] was “inactive”.
In the case of `COc1ccc(-c2coc3cc(O)ccc3c2=O)cc1`, the Potency [1] is reported as “inactive” and the Potency [3] is reported as “inactive”.
With `COc1ccc(-n2c(C)c([N+](=O)[O-])c3ccc(O)cc32)cc1` the Potency [1] was “inactive” and the Potency [3] was “inactive”.
For `COc1ccc2c3c1OC1C[C@@H](O)C=C[C@@]31CCN(C)C2` (some centres undefined), the Potency [1] was “inactive” and the Potency [3] was “inactive”.
For `O=c1c(-c2ccc(O)cc2)coc2cc(O[C@@H]3O[C@H](CO)[C@H](O)[C@H](O)[C@H]3O)ccc12`, the Potency [1] was “inactive” and the Potency [3] was “inactive”.
For `CC(=Cc1ccccc1)C=C1SC(=S)N(CC(=O)O)C1=O`, the Potency [1] was “inactive” and the Potency [3] was “inactive”.
In the case of `O=C1NC(=O)C(=Cc2cccc(C(F)(F)F)c2)S1`, the Potency [1] is reported as “inactive” and the Potency [3] is reported as “inactive”.
With `OC[C@H]1O[C@@H](Oc2cc(O)cc(C=Cc3ccc(O)cc3)c2)[C@H](O)[C@@H](O)[C@H]1O` the Potency [1] was “inactive” and the Potency [3] was “inactive”.
For `Cc1ccccc1C(C(=O)NC1CCCCC1)N(C(=O)Cn1ccnc1C)c1cccc(F)c1` (centres undefined), the Potency [1] was “inactive” and the Potency [3] was “inactive”.
For `CC1(C)CCC[C@@]2(C)[C@@H]1CC[C@@]1(C)OC(=O)C[C@H]21`, the Potency [1] was “inactive” and the Potency [3] was “inactive”.
For `CC(=NNC(=S)N1CCC1)c1ccccn1`, the Potency [1] was “inactive” and the Potency [3] was “inactive”.
For `O=C1NC(=O)C(=Cc2ccc3c(c2)OC(F)(F)O3)S1`, the Potency [1] was “inactive” and the Potency [3] was “inactive”.
In the case of `CC[C@@]1(O)C[C@H](O[C@H]2C[C@H](N(C)C)[C@H](O[C@H]3C[C@H](O)[C@H](O[C@H]4CCC(=O)[C@H](C)O4)[C@H](C)O3)[C@H](C)O2)c2c(cc3c(c2O)C(=O)c2c(O)cccc2C3=O)[C@@H]1C(=O)OC`, the Potency [1] is reported as “inactive” and the Potency [3] is reported as “inactive”.
With `Clc1cc(Cl)cc(CNc2ncncc2-c2ccc3c(c2)OCO3)c1` the Potency [1] was “inactive” and the Potency [3] was “inactive”.
With `CCC(CC)[C@H](NC(C)=O)[C@@H]1[C@H](O)[C@@H](C(=O)O)C[C@@H]1N=C(N)N` the Potency [1] was “inactive” and the Potency [3] was “inactive”.
